# Source: the supplement of paper PMC13094657
# ± gives the standard deviation of the averaged measurements.
# Columns and labels:
# MDA-MB-231 [1] = test: cell viability relative to vehicle unstimulated control (fraction); higher = more viable cells; conditions: pre-treatment time: 18 h then 24 h IFNg/TNF
# MDA-MB-231 [2] = test: kynurenine production, fold change vs DMSO IFNg/TNF control; higher = more kynurenine produced (less inhibition); conditions: pre-treatment time: 18 h then 24 h IFNg/TNF
# How it was run: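 MDA-MB-231 cells (7 × 10^4/well, 96-well plates, seeded 24 h earlier) were pre-treated 18 h with each natural product in 0.1% DMSO, then stimulated 24 h with IFNγ (1 U/ml) and TNF (6.25 ng/ml) at 37°C. Supernatant kynurenine was read at 492 nm after trichloroacetic acid and p-dimethylaminobenzaldehyde treatment, against 0–100 μM standards. Kynurenine production is the fold change over cytokine-stimulated vehicle wells on the same plate, averaged over duplicate plates in the first screening round.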
# 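Wherever cell viability relative to vehicle unstimulated control is given: viability of the cells left after supernatant collection, read with Deep Blue dye added for 4 h, as absorbance at 570 nm minus 600 nm.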
Compound,cell viability (MDA-MB-231 [1]),kynurenine production (MDA-MB-231 [2])
C=C(C)[C@@H]1CC[C@]2(C(=O)O)CC[C@]3(C)[C@H](CC[C@@H]4[C@@]5(C)CC[C@H](O[C@@H]6OC[C@H](O)[C@H](O)[C@H]6O[C@@H]6O[C@@H](C)[C@H](O)[C@@H](O)[C@H]6O)[C@@](C)(CO)[C@@H]5CC[C@]43C)[C@@H]12 [Pulchinenoside A] (compound dose: 10 uM),1.04 ± 0.051,0.878 ± 0.057
CC(C)=CCC[C@@H](C(=O)O)[C@H]1CC[C@@]2(C)C3=CC[C@H]4C(C)(C)[C@@H](O)CC[C@]4(C)C3=CC[C@]12C [3-Dehydrotrametenolic acid] (compound dose: 10 uM),1.01 ± 0.045,0.83 ± 0.085
CC1(C)CC[C@]2(C)CC[C@]3(C)C(=CC[C@@H]4[C@@]5(C)CC[C@@H](O)[C@](C)(C(=O)O)[C@@H]5CC[C@]43C)[C@@H]2C1 [alpha-Boswellic acid] (compound dose: 10 uM),0.953 ± 0.011,0.911 ± 0.028
C=C(C)[C@@H]1CC=C(CO)CC1 [Perillyl alcohol] (compound dose: 10 uM),1.036 ± 0.0039,0.905 ± 0.13
C[C@H]1O[C@@H](O[C@H]2CC[C@@]3(C)[C@@H](CC[C@]4(C)[C@@H]3C=CC3=C5CC(C)(C)CC[C@]5(CO)[C@@H](O)C[C@]34C)[C@]2(C)CO)[C@H](O[C@@H]2O[C@H](CO)[C@@H](O)[C@H](O)[C@H]2O)[C@@H](O[C@@H]2O[C@H](CO)[C@@H](O)[C@H](O)[C@H]2O)[C@H]1O [Buddlejasaponin IVb] (compound dose: 10 uM),1.07 ± 0.067,1.34 ± 0.071
